Reference: PubChem BioAssay (NCI)
This is part of a sample that, as a whole, favours compounds with a hit. Of some 83,000 tested, about 20% had one in any assay.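 Growth was measured after 48 h exposure to one concentration of compound in 96-well plates. Values under 10 count as active.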 A number with no mark means an inactive call. The source made the active and inactive calls.

Tests used:
Assay in all cases: NCI-60 one-dose screen, 48 h (100 = growth as untreated, 0 = no growth, -100 = all killed)
Conditions in all cases: 10 µM unless noted
HT29 colon = system: HT29 colon
SNB-75 CNS = system: SNB-75 CNS
SNB-19 CNS = system: SNB-19 CNS
U251 CNS = system: U251 CNS
SK-MEL-5 melanoma = system: SK-MEL-5 melanoma
UACC-62 melanoma = system: UACC-62 melanoma
LOX IMVI melanoma = system: LOX IMVI melanoma
SK-MEL-28 melanoma = system: SK-MEL-28 melanoma
SK-MEL-2 melanoma = system: SK-MEL-2 melanoma
EKVX NSCLC = system: EKVX NSCLC
SN12C renal = system: SN12C renal
UO-31 renal = system: UO-31 renal
TK-10 renal = system: TK-10 renal
ACHN renal = system: ACHN renal
CAKI-1 renal = system: CAKI-1 renal
A498 renal = system: A498 renal
CCRF-CEM leukemia = system: CCRF-CEM leukemia
MOLT-4 leukemia = system: MOLT-4 leukemia
SR leukemia = system: SR leukemia

| Structure (SMILES) | growth (HT29 colon) | growth (SNB-75 CNS) | growth (SNB-19 CNS) | growth (U251 CNS) | growth (SK-MEL-5 melanoma) | growth (UACC-62 melanoma) | growth (LOX IMVI melanoma) | growth (SK-MEL-28 melanoma) | growth (SK-MEL-2 melanoma) | growth (EKVX NSCLC) | growth (SN12C renal) | growth (UO-31 renal) | growth (TK-10 renal) | growth (ACHN renal) | growth (CAKI-1 renal) | growth (A498 renal) | growth (CCRF-CEM leukemia) | growth (MOLT-4 leukemia) | growth (SR leukemia) |
| --- | --- | --- | --- | --- | --- | --- | --- | --- | --- | --- | --- | --- | --- | --- | --- | --- | --- | --- | --- |
| Cc1cc(C)n2nc(SCC(=O)Nc3sc4c(c3C(N)=O)CCC4)nc2n1 | 123% | 115% | 102% | 99.3% | 99% | 80.5% | 105% | 137% | 65% | 100% | 103% | 74.1% | 125% | 112% | 94.7% | 95.7% | 102% | 109% | 144% |
| COc1ccccc1[C@H]1c2[nH]c3ccccc3c2C[C@H]2C(=O)N(CCCCCCC(=O)NO)CC(=O)N12 | 23.4% | -6.11% (active) | 67.3% | 46.6% | 26.6% | 23.7% | 32.7% | 18.6% | 59.5% | 74.7% | 56.9% | 44.7% | 48.2% | 35.1% | 55.5% | 31.9% | 5.22% (active) | 11% | 19.3% |
| O=C1/C(=N/O)CCc2ccccc21 | 101% | 82.2% | 100% | 103% | 102% | 87.6% | 76.5% | 121% | 113% | 88.8% | 96.1% | 66.4% | 151% | 88.9% | 102% | – | 4.19% (active) | – | 113% |
| c1ccc2cc(C[n+]3ccn(CCCCCCCn4cc[n+](Cc5ccc6ccccc6c5)c4)c3)ccc2c1 | 10.4% | -2.59% (active) | 21.6% | 21% | -5.55% (active) | 27.3% | 40.7% | 44.3% | 23.4% | 27.9% | 24.2% | 76.7% | 70.6% | 60.2% | 91.9% | -3.36% (active) | – | – | 50.9% |
| CC(C)c1ccc(C(=O)Nc2sc3c(CN(C)C)c(O)ccc3c2C(N)=O)cc1 | 2.74% (active) | 48.5% | 84.4% | 34.3% | 88.3% | 104% | -88.3% (active) | 84.2% | 96.4% | 86.7% | 55.9% | 34.1% | 97.4% | 61.3% | 79.6% | 82.5% | -17.9% (active) | 15.2% | -2.24% (active) |
| CC/C(=C\c1ccc(N(C)C)cc1)c1ccncc1 | 14.6% | 39.2% | 64.5% | 29.3% | 32.5% | 44% | 41.5% | 65.4% | 49.9% | 63.5% | 52.6% | 57.6% | 73.6% | 59.4% | 43.4% | – | – | 38.7% | 22.8% |
| CCOC(=O)/C=C(/C)Sc1cc(O)c2ccccc2c1O | 79.7% | -83% (active) | -14.7% (active) | 20% | -99.1% (active) | 36.3% | -36.1% (active) | -53.9% (active) | 27.8% | 44.8% | -68.3% (active) | -5.64% (active) | 105% | 25.2% | 46.1% | 124% | 38.4% | 33% | 17.1% |
| Oc1ccc(-c2nn(-c3ccccc3)cc2-c2nc3ccccc3s2)cc1 | 112% | 101% | 93.9% | 94% | 92.3% | 88.1% | 78.4% | 117% | 135% | 79.5% | 85.3% | 55.4% | 142% | 91.1% | 82% | 81.7% | – | 87.8% | 75.4% |
| COc1cc2c(cc1OCCCCCn1c(-c3ccc(OCc4ccccc4)cc3)nc3cc(N4CCOCC4)ccc31)N=C[C@@H]1CCCN1C2=O | -13.7% (active) | 12.1% | 34.7% | -24.4% (active) | -66.7% (active) | -76.5% (active) | -29.7% (active) | -19% (active) | -40% (active) | 52.5% | 23.2% | 0.0572% (active) | -13.3% (active) | -54.5% (active) | 18.5% | -74.7% (active) | – | 23.7% | 137% |
| O=C(C=C=Nc1ccccc1)C(=O)N=C=Cc1ccccc1 | 52.1% | 75.8% | 92.3% | 83.7% | 74.3% | 67% | -47.5% (active) | 68.2% | 49.2% | 72.6% | 77.7% | -51.3% (active) | -20.3% (active) | -58.3% (active) | 17.7% | 102% | -35.5% (active) | -16.3% (active) | 3.67% (active) |
| COc1ccc(OC)c(NC(=O)c2cc3oc4ccccc4c3cc2O)c1 | 100% | 84% | 92.7% | 120% | 91.1% | 79.7% | 109% | 101% | 96.1% | 75.9% | 95% | 79.8% | 135% | 98.7% | 74.7% | 121% | 99.4% | 117% | 127% |
| CCC(=O)Nc1ccccc1C#C/C=C\C#Cc1ccccc1C(F)(F)F | 47.9% | 32.3% | 66.4% | 34.9% | 60.2% | 38.2% | 56.1% | 83.8% | 12.4% | 52.7% | 58.8% | 22.4% | 75% | 53.4% | 45% | 11.8% | 39.1% | – | 117% |
| O=C(Nc1cccc([N+](=O)[O-])c1)c1cccc(C(=O)Nc2cccc([N+](=O)[O-])c2)c1 | 88.5% | -40.4% (active) | 60.3% | 31.8% | 94% | 75.1% | 67.6% | 77.2% | 63.7% | 84.3% | 45.7% | 56.7% | 65.5% | 64.7% | 85.3% | 92.5% | – | 99.3% | 83.9% |
| [O-]/[N+](=C\C=C\c1ccccc1)c1ccccc1 | 102% | 91.8% | 96.8% | 98.8% | 102% | 93.8% | 96.8% | 110% | 100% | 100% | 106% | 97.4% | 144% | 108% | 103% | 96.9% | 88% | 85.1% | 73% |
| O=C(/C=C/c1cc2ccccc2[nH]c1=O)c1ccc(O)cc1 | 55.5% | 40.3% | 57.4% | 21.9% | 96.1% | 83.8% | 26.8% | 99.9% | 83.7% | 87.5% | 47.5% | 45.6% | 50.1% | 66.2% | 40.9% | 56.2% | – | 30.9% | -0.193% (active) |
| COc1cc(/C=C/C(=O)Nc2cccnc2Nc2cc(OC)c(OC)c(OC)c2)cc(OC)c1OC | 94.3% | 82.1% | 96.5% | 91.3% | 93.6% | 84.4% | 101% | 103% | 96.4% | 92% | 76.1% | 89.8% | 116% | 96.5% | 82.3% | – | 66.1% | 94.1% | 92.5% |
